# Measured values from PubChem BioAssay AID2314 (National Center for Advancing Translational Sciences (NCATS), 2010).
# The campaign covered roughly 300,000 compounds. About 37,000 (12%) were called active. Rule as the data show it: active = max response mostly above about 13% (no sharp cut-off); inactive = mostly below about 14%. Only a selection was taken, and actives are over-represented in it overall.
# Assay: Cycloheximide Counterscreen for Small Molecule Inhibitors of Shiga Toxin; also: read at 38.3 µM for the half of the compounds with a filed dose; 0% is about no effect
# Conditions: cell reporter, cycloheximide protein synthesis inhibition counterscreen; hits give high values
row,SMILES,max response
1,OC(COc1ccc2ccccc2c1)Cn1cncn1 (stereo not given),8.69% (inactive)
2,CC(CO)NCC12CC3CC(CC(C3)C1)C2 (stereo not given),-1.89% (inactive)
3,Cc1nnc(SC(C)C(=O)Nc2ccc(S(=O)(=O)NC3CCCCC3)cc2)s1 (stereo not given),-4.95% (inactive)
4,CCc1cccc(NC(=S)N(CCN(C)C)C2CCN(C(C)C)CC2)c1,-3.94% (inactive)
5,CCOC(=O)C1CCCN(C(=O)c2cncc(Br)c2)C1 (stereo not given),-3.79% (inactive)
6,COc1ccc(CCNC(=O)c2ccccc2-c2ccccc2C(=O)O)cc1OC,-3.5% (inactive)
7,COc1ccc(N2CCN(C(=O)CCSCc3ccccc3F)CC2)cc1,7.14% (inactive)
8,Cc1ccc(S(=O)(=O)c2nc(NCCCn3ccnc3)sc2Cl)cc1,-2.37% (inactive)
9,CCc1ccc2nc(N(CCCN(C)C)C(=O)c3ccc4c(c3)OCCO4)sc2c1,1.67% (inactive)
10,O=C(NC(=S)N1CCc2ccccc21)c1ccco1,8.62% (inactive)
11,Cc1cc(C)c2oc(C(=O)Nc3ccc(S(=O)(=O)Nc4nccc(C)n4)cc3)cc(=O)c2c1,5.57% (inactive)
12,COc1cc(OC)cc(C(=O)N[C@H](C(=O)OCC(=O)NC(C)c2ccccc2)C(C)C)c1 (stereo not given in full),6.33% (inactive)
13,Cc1ccc(/C=N/NC(=O)COc2ccccc2-c2ccccc2)cc1,-1.02% (inactive)
14,O=S(=O)(Nc1cccc(-n2cnnn2)c1)c1cnc(Cl)c(Cl)c1,4.36% (inactive)
15,CCOCCCN(C)C1CCN(C(=O)c2oc3ccccc3c2NC(=O)Cc2cccc([N+](=O)[O-])c2)CC1,-8.08% (inactive)
16,O=c1c2ccccc2ncn1/N=C/c1ccccc1,40.3% (active)
17,Cc1ccc(NC(=O)Cc2nnc(SCC(=O)Nc3nncs3)n2C)cc1,-3.09% (inactive)
18,Oc1ccccc1C=NC1CCCCC1N=Cc1ccccc1O (stereo not given),6.63% (inactive)
19,O=C(N/N=C/c1ccccc1O)/C(=C/c1ccccc1)CCO,16.6% (active)
20,CC1CCC(NC(=O)C2c3ccccc3C(=O)N2Cc2ccc3c(c2)OCO3)CC1 (stereo not given),-1.18% (inactive)
21,Cc1cccc(-n2c(O)c(/C=N/N3CCOCC3)c(=O)[nH]c2=S)c1,-8.26% (inactive)
22,CC(C)(C)Nc1nc(-c2ccccn2)nc2ccccc12,-2.46% (inactive)
23,O=C(Oc1ccc([N+](=O)[O-])cc1)c1ccc2ccccc2n1,33.2% (active)
24,CC(=O)c1ccc(N2CCN(S(=O)(=O)c3ccc4c(c3)CC(=O)N4C)CC2)cc1,11.5% (inactive)

row,SMILES,max response
1,Fc1ccccc1CNC(=S)Nc1ccc(Cl)cc1,6.56% (inactive)
2,Cc1ccccc1NC(=O)CSc1nc2ccc(Nc3nc(N4CCOCC4)nc(N4CCOCC4)n3)cc2s1,-3.62% (inactive)
3,N/C(=N\OC(=O)c1ccc2c(c1)OCO2)c1ccc(Br)cc1,32.7% (active)
4,O=C(Nc1cccc(S(=O)(=O)N2CCCCC2)c1)c1ccc2c(c1)OCO2,-2.46% (inactive)
5,O=C(NC1CC1)c1ccc(-c2ccccc2)cc1,42.7% (active)
6,O=C(NNc1ccccn1)c1ccc(Cl)nc1,2.34% (inactive)
7,Cc1ccc(C(c2nnnn2CS(=O)(=O)c2ccc(C)cc2)N2CCC(C)CC2)cc1 (stereo not given),1.26% (inactive)
8,CS(=O)(=O)Nc1ccc(C2=NN(S(C)(=O)=O)C(c3cccs3)C2)cc1 (stereo not given),33.7% (active)
9,O=C(NC1CCCCC1)C1c2ccccc2C(=O)N1Cc1ccco1 (stereo not given),0.684% (inactive)
10,COc1ccc(OCC(O)CN(C)C(=O)C(C)Oc2ccccc2)cc1 (stereo not given),-1.78% (inactive)
11,Cc1cccc(NC(=O)NC2(C)CCS(=O)(=O)C2)c1 (stereo not given),1.38% (inactive)
12,O=C1C(=O)N(c2ccccc2)c2ccccc21,-2.88% (inactive)
13,O=C(CSC(=S)N1CCOCC1)c1ccccc1,19% (active)
14,CC1=C(C)CC(C(=O)NNC(=O)c2ccccc2O)C(C(=O)O)C1 (stereo not given),15.2% (active)
15,O=C(NCc1ccncc1)C1CCCN(S(=O)(=O)c2ccc(Br)cc2)C1 (stereo not given),1.08% (inactive)
16,O=C(O)c1ccc(/C=N/Nc2nc(N3CCCCC3)nc(N3CCCCC3)n2)cc1,-2.21% (inactive)
17,O=C(NCc1ccc2c(c1)OCO2)c1ccc(Cl)s1,17.6% (active)
18,COc1ccc(N=Nc2ccc(O)c(P(=O)(c3ccccc3)c3ccccc3)c2)cc1,-8.38% (inactive)
19,COc1ccccc1N=C(C)C1=C(O)COC1=O,-3.1% (inactive)
20,COC(=O)c1sc(-c2ccc(C(C)(C)C)cc2)cc1NC(=O)/C=C/C(=O)O,45.7% (active)
21,COc1ccc(-c2c(NC(=O)c3ccco3)oc3ccc(Cl)cc3c2=O)cc1,1.49% (inactive)
22,CC(=O)Nc1ccc(NC(=O)CN2C(=O)COc3ccc(S(=O)(=O)N4CCCCC4)cc32)cc1,-11.2% (inactive)
23,Oc1cccc(/C=N/Nc2ccc(Cl)nn2)c1O,43.2% (active)
24,CC(C)c1cc(C(N)=O)c(NC(=O)c2cccc(COc3ccc(Br)cc3)c2)s1,142% (active)

row,SMILES,max response
1,Cc1ccc(S(=O)(=O)/N=C(/Nc2ccc3[nH]c(=O)[nH]c3c2)c2ccccc2)cc1,-2.26% (inactive)
2,CN(c1ccccc1)S(=O)(=O)c1ccc2[nH]c(=O)[nH]c2c1,-2.46% (inactive)
3,C/C(CC(=O)Nc1cccc(C(F)(F)F)c1)=N\NC(=O)C(=O)NCC(C)C,-3.56% (inactive)
4,CCCC1=Nc2cc(C(=O)NCc3ccco3)ccc2Sc2ccccc21,12.1% (inactive)
5,CCOC(=O)c1c(C)[nH]c(C(=O)NCCN2CCOCC2)c1C,-3.76% (inactive)
6,O=C(/C=C/Nc1ccccc1OC(F)(F)F)C(F)(F)F,-2.95% (inactive)
7,CN(C)CCCCCN(C)Cc1cc2ccccc2o1,-0.524% (inactive)
8,Cn1c2c(c(=O)n(C)c1=O)C(c1cccc([N+](=O)[O-])c1)Nc1ccccc1O2 (stereo not given),-1.06% (inactive)
9,CC(C)c1ccc(N2CCN(C(=O)c3ccccc3NC(=O)/C=C(\C(=O)O)c3ccccc3)CC2)cc1,24.6% (inactive)
10,CNC(=O)NCCN1CCCC1=O,-5.85% (inactive)
11,O=C(Nc1ccc(S(=O)(=O)N2CCCC2)cc1Cl)C1=COCCO1,-1.75% (inactive)
12,COc1cccc(OCCCN2CCCCCC2)c1,10.5% (inactive)
13,CCc1ccc2nc3sc(C(=O)Nc4nnc(CC)s4)c(N)c3cc2c1,17.3% (inactive)
14,CC(=O)c1ccc(N2CCN(CC(=O)Nc3ccccc3N3CCOCC3)CC2)cc1,-0.941% (inactive)
15,Cc1cccc(Nc2ccccc2C(=O)NCc2ccco2)c1C,-4.07% (inactive)
16,O=C(CCl)NNc1cccc(Cl)n1,26.1% (active)
17,O=C(Nc1ccccc1)Nc1nnc(COc2ccccc2F)s1,0.805% (inactive)
18,COc1ccccc1N1CCN(/N=C/c2ccc(O)cc2O)CC1,20% (active)
19,O=C1CSc2ccc(S(=O)(=O)NCc3ccccc3)cc2N1,7.11% (inactive)
20,CC(C)(C)N(Cc1ccccc1)C(=O)c1ccncc1,-0.936% (inactive)
21,O=C(CCC1CCCN(C(=O)c2ccc(F)c(F)c2)C1)N1CCN(c2ccccn2)CC1 (stereo not given),-2.81% (inactive)
22,COc1ccc(C(=O)O/N=C(\N)Cc2ccc(Cl)cc2Cl)cc1OC,4.82% (inactive)
23,Cc1cc(C)cc(NC(=O)CSCc2cnn(-c3ccccc3)c2-n2cccc2)c1,16.3% (inactive)
24,COc1ccccc1CN1CCCC(N2CCN(c3ccc(F)cc3)CC2)C1 (stereo not given),0.35% (inactive)

row,SMILES,max response
1,CCCCCC(=O)Nc1ccc(-c2cn3cccnc3n2)cc1,25.3% (active)
2,O=C(CSc1ccc(-c2cccs2)nn1)Nc1ccccc1F,16.1% (inactive)
3,O=C(Nc1cccc2cccnc12)C(F)(F)F,-1.21% (inactive)
4,COc1ccc(OC)c(NC(=O)CN(C)CCOc2ccc(Br)cc2)c1,-3.46% (inactive)
5,COCCNC(=O)Nc1ccc2nc(-c3ccco3)c(-c3ccco3)nc2c1,-4.08% (inactive)
6,CCn1c(=S)[nH]c2sc3c(c2c1=O)CCCCC3,-1.45% (inactive)
7,CCOC(=O)C1=C(C)OC(N)=C(C#N)C1c1cncc(-c2ccc(F)cc2)c1 (stereo not given),-4.52% (inactive)
8,COc1ccc(-c2nn(-c3ccccc3)cc2/C=C\C(=O)N2CCOCC2)cc1[N+](=O)[O-],-1.53% (inactive)
9,Cc1nc2ccccc2c(=O)n1Cc1ccc([N+](=O)[O-])cc1,-1.56% (inactive)
10,O=C(CCl)Nc1ccc(Sc2ccc(NC(=O)CCl)cc2)cc1,24.3% (active)
11,O=C(COC(=O)c1ccc(O)cc1)Nc1nccs1,9.78% (active)
12,CC1CN(C(=O)CCC(=O)NCc2cccnc2)c2ccccc2O1 (stereo not given),0.76% (inactive)
13,O=C(c1cnn(-c2ccc(Cl)cc2)c1)c1ccccc1O,60.1% (active)
14,COc1ccccc1CCNC(=O)c1cnccn1,12.4% (inactive)
15,O=c1/c(=C/c2ccc(CNS(=O)(=O)c3ccccc3)o2)sc2n1CCN=2,-4.34% (inactive)
16,COc1ccc(NC(=O)/C(Cl)=C(/Cl)S(=O)Cc2ccc(C)cc2)cn1 (stereo not given),-12.1% (inactive)
17,CC(OC(=O)c1ccc2ccccc2n1)C(=O)c1ccccc1 (stereo not given),25.1% (active)
18,CCCCCN(C(=O)CCC(=O)OCC(=O)NCc1ccc(OC)cc1)c1c(N)n(CCCC)c(=O)[nH]c1=O,-0.685% (inactive)
19,CCN1CCN(CCNC(=O)c2ccc(/C=C3/Sc4ccccc4N(Cc4cccc(C)c4)C3=O)cc2)CC1,-11.9% (inactive)
20,O=C(C(NS(=O)(=O)c1cccc2nsnc12)c1ccccc1)N1CCN(c2ccccc2)CC1 (stereo not given),4.26% (inactive)
21,CCOC(=O)c1cc(OC(=O)c2ccccc2Cl)n(-c2ccccc2)n1,28.5% (inactive)
22,COc1ccc(/C(C)=N/NC(=O)c2ccc3nc[nH]c3c2)cc1,-2.63% (inactive)
23,CCCn1c2ccccc2c2cnn(CC(=O)NCCCN3CCCCC3CC)c(=O)c21 (stereo not given),-4.88% (inactive)
